A number with no mark means an inactive call.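 The calls were made as follows: active = growth AUC significantly below the DMSO wells by Dunnett test; inactive = the rest.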
Tests used:
Assay in all cases: relative growth (AUC of 72 h growth curve relative to DMSO control, dAUC) (ratio); higher = more growth (less inhibition), active = hit call of the paper
Conditions in all cases: 20 µM
[1] = system: Prolinoborus 1 (Prolinoborus fasciculus)
Procedure, shortened: (§1)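 Cultures grown to carrying capacity in Luria–Bertani medium, drawn from Icelandic stream sediment and Silwood Park soil isolates and whole sediment communities, were diluted 1:100 into 96-well plates with each chemical at 20 µM (1% DMSO) and read at A600 hourly for 72 h. The spline-integrated area under the growth curve, divided by the mean of the DMSO controls, is reported as relative growth (dAUC). Values are means of three biological replicates.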

[2] = system: Pseudomonas 1 (Pseudomonas baetica)
Procedure, shortened: as §1

[3] = system: Pseudomonas 2 (Pseudomonas vancouverensis)
Procedure, shortened: as §1

[4] = system: Pseudomonas 3 (Pseudomonas mandelii)
Procedure, shortened: as §1

[5] = system: Pseudomonas 4 (Pseudomonas peli)
Procedure, shortened: as §1

[6] = system: Pseudomonas 5 (Pseudomonas baetica)
Procedure, shortened: as §1

[7] = system: Pseudomonas 6 (Pseudomonas sp.)
Procedure, shortened: as §1

[8] = system: Rhizobium 1 (Rhizobium herbae)
Procedure, shortened: as §1

[9] = system: Serratia 1 (Serratia sp. 2015-2462-01)
Procedure, shortened: as §1

[10] = system: Sphingomonas 2 (Sphingomonas sp.)
Procedure, shortened: as §1

## N#CCNC(=O)c1cnccc1C(F)(F)F
[1]
  relative growth: 1.03
[2]
  relative growth: 1.05
[3]
  relative growth: 0.996
[4]
  relative growth: 0.97
[5]
  relative growth: 0.996
[6]
  relative growth: 1.01
[7]
  relative growth: 1.07
[8]
  relative growth: 0.857
[9]
  relative growth: 0.947
[10]
  relative growth: 1.08

## COP(=S)(OC)Oc1ccc(SC)c(C)c1
[1]
  relative growth: 0.975
[2]
  relative growth: 0.988
[3]
  relative growth: 0.973
[4]
  relative growth: 1.01
[5]
  relative growth: 0.957
[6]
  relative growth: 1.01
[7]
  relative growth: 1.01
[8]
  relative growth: 0.937
[9]
  relative growth: 0.998
[10]
  relative growth: 0.974

## CNC(=O)ON=C(C)SC
[1]
  relative growth: 0.938
[2]
  relative growth: 0.876
[3]
  relative growth: 0.956
[4]
  relative growth: 0.999
[5]
  relative growth: 0.946
[6]
  relative growth: 1.02
[7]
  relative growth: 0.936
[8]
  relative growth: 1.06
[9]
  relative growth: 0.936
[10]
  relative growth: 0.978

## CO/C=C(/C(=O)OC)c1ccccc1Oc1cc(Oc2ccccc2C#N)ncn1
[1]
  relative growth: 0.973
[2]
  relative growth: 1.07
[3]
  relative growth: 1.02
[4]
  relative growth: 1.06
[5]
  relative growth: 1.03
[6]
  relative growth: 1.03
[7]
  relative growth: 1.08
[8]
  relative growth: 0.967
[9]
  relative growth: 0.967
[10]
  relative growth: 1.09

## COP(=O)(OC)OC=C(Cl)Cl
[1]
  relative growth: 0.895
[2]
  relative growth: 1.08
[3]
  relative growth: 0.963
[4]
  relative growth: 1.04
[5]
  relative growth: 0.963
[6]
  relative growth: 1.01
[7]
  relative growth: 0.982
[8]
  relative growth: 1.01
[9]
  relative growth: 0.96
[10]
  relative growth: 0.823

## COP(=S)(OC)Oc1nc(Cl)c(Cl)cc1Cl
[1]
  relative growth: 1.04
[2]
  relative growth: 1.06
[3]
  relative growth: 1.08
[4]
  relative growth: 1.09
[5]
  relative growth: 1.03
[6]
  relative growth: 1.06
[7]
  relative growth: 1.12
[8]
  relative growth: 0.8
[9]
  relative growth: 0.998
[10]
  relative growth: 1.06

## COC(=O)N(OC)c1ccccc1COc1ccn(-c2ccc(Cl)cc2)n1
[1]
  relative growth: 1.01
[2]
  relative growth: 1.13
[3]
  relative growth: 1.04
[4]
  relative growth: 1.03
[5]
  relative growth: 1
[6]
  relative growth: 1.02
[7]
  relative growth: 1.15
[8]
  relative growth: 0.863
[9]
  relative growth: 0.984
[10]
  relative growth: 1.05

## Cc1nnc(-c2ccccc2)c(=O)n1N
[1]
  relative growth: 0.97
[2]
  relative growth: 1.08
[3]
  relative growth: 0.997
[4]
  relative growth: 1.03
[5]
  relative growth: 0.954
[6]
  relative growth: 0.987
[7]
  relative growth: 1.1
[8]
  relative growth: 1.07
[9]
  relative growth: 0.966
[10]
  relative growth: 1

## CC1(C)C(C=C(Cl)Cl)C1C(=O)OC(C#N)c1ccc(F)c(Oc2ccccc2)c1 (stereo not given)
[1]
  relative growth: 1.04
[2]
  relative growth: 1.22
[3]
  relative growth: 1.02
[4]
  relative growth: 1.02
[5]
  relative growth: 0.964
[6]
  relative growth: 1.03
[7]
  relative growth: 1.03
[8]
  relative growth: 1.06
[9]
  relative growth: 0.994
[10]
  relative growth: 1.03

## O=C1C2CC=CCC2C(=O)N1SC(Cl)(Cl)Cl (stereo not given)
[1]
  relative growth: 0.598 (active)
[2]
  relative growth: 0.601 (active)
[3]
  relative growth: 0.983
[4]
  relative growth: 0.941
[5]
  relative growth: 0.796 (active)
[6]
  relative growth: 0.954
[7]
  relative growth: 0.879
[8]
  relative growth: 0.519 (active)
[9]
  relative growth: 0.813 (active)
[10]
  relative growth: 0.398 (active)

## CS(=O)(=O)c1cc(C(F)(F)F)ccc1C(=O)c1cnoc1C1CC1
[1]
  relative growth: 1
[2]
  relative growth: 0.985
[3]
  relative growth: 1.02
[4]
  relative growth: 1.01
[5]
  relative growth: 1.02
[6]
  relative growth: 0.96
[7]
  relative growth: 0.911
[8]
  relative growth: 1.11
[9]
  relative growth: 1.06
[10]
  relative growth: 1.11

## CC(C)N1C(=O)c2ccccc2NS1(=O)=O
[1]
  relative growth: 1.01
[2]
  relative growth: 1.16
[3]
  relative growth: 1.03
[4]
  relative growth: 1.02
[5]
  relative growth: 0.975
[6]
  relative growth: 1.01
[7]
  relative growth: 1.03
[8]
  relative growth: 1.04
[9]
  relative growth: 0.991
[10]
  relative growth: 1.01

## CC1COC(Cn2cncn2)(c2ccc(Oc3ccc(Cl)cc3)cc2Cl)O1 (stereo not given)
[1]
  relative growth: 1.04
[2]
  relative growth: 1.06
[3]
  relative growth: 0.99
[4]
  relative growth: 1.06
[5]
  relative growth: 1.01
[6]
  relative growth: 1.03
[7]
  relative growth: 1.08
[8]
  relative growth: 0.952
[9]
  relative growth: 1.01
[10]
  relative growth: 1.06

## COCc1cnc(C2=NC(C)(C(C)C)C(=O)N2)c(C(=O)O)c1 (stereo not given)
[1]
  relative growth: 1.08
[2]
  relative growth: 0.958
[3]
  relative growth: 0.98
[4]
  relative growth: 0.992
[5]
  relative growth: 0.974
[6]
  relative growth: 0.972
[7]
  relative growth: 1.01
[8]
  relative growth: 0.972
[9]
  relative growth: 1.03
[10]
  relative growth: 0.982

## COCC(C)N(C(=O)CCl)c1c(C)csc1C (stereo not given)
[1]
  relative growth: 0.925
[2]
  relative growth: 1.04
[3]
  relative growth: 0.974
[4]
  relative growth: 1
[5]
  relative growth: 0.962
[6]
  relative growth: 1.07
[7]
  relative growth: 1.15
[8]
  relative growth: 1.04
[9]
  relative growth: 0.939
[10]
  relative growth: 1.01

## CC(C)(C)C(O)(CCc1ccc(Cl)cc1)Cn1cncn1 (stereo not given)
[1]
  relative growth: 0.931
[2]
  relative growth: 1.15
[3]
  relative growth: 0.962
[4]
  relative growth: 1.03
[5]
  relative growth: 0.94
[6]
  relative growth: 0.979
[7]
  relative growth: 1.05
[8]
  relative growth: 0.918
[9]
  relative growth: 0.943
[10]
  relative growth: 1.06

## CCOCn1c(-c2ccc(Cl)cc2)c(C#N)c(Br)c1C(F)(F)F
[1]
  relative growth: 1.01
[2]
  relative growth: 1.05
[3]
  relative growth: 1
[4]
  relative growth: 1.04
[5]
  relative growth: 1.02
[6]
  relative growth: 0.998
[7]
  relative growth: 1.11
[8]
  relative growth: 1.07
[9]
  relative growth: 1.01
[10]
  relative growth: 0.848

## Fc1ccc([C@]2(Cn3cncn3)O[C@H]2c2ccccc2Cl)cc1 (racemic)
[1]
  relative growth: 0.982
[2]
  relative growth: 0.942
[3]
  relative growth: 0.973
[4]
  relative growth: 1.04
[5]
  relative growth: 0.967
[6]
  relative growth: 0.992
[7]
  relative growth: 1.07
[8]
  relative growth: 1.08
[9]
  relative growth: 0.972
[10]
  relative growth: 1.01

## CCc1cccc(C)c1N(C(=O)CCl)[C@@H](C)COC
[1]
  relative growth: 1.01
[2]
  relative growth: 1.09
[3]
  relative growth: 0.996
[4]
  relative growth: 1
[5]
  relative growth: 0.993
[6]
  relative growth: 1.03
[7]
  relative growth: 1.13
[8]
  relative growth: 0.952
[9]
  relative growth: 0.985
[10]
  relative growth: 0.791

## O=C(O)COc1ccc(Cl)cc1Cl
[1]
  relative growth: 1.01
[2]
  relative growth: 0.923
[3]
  relative growth: 0.971
[4]
  relative growth: 1.04
[5]
  relative growth: 1.01
[6]
  relative growth: 0.997
[7]
  relative growth: 1.07
[8]
  relative growth: 1.03
[9]
  relative growth: 0.96
[10]
  relative growth: 1.04

## Cc1cc(C2CC2)nc(Nc2ccccc2)n1
[1]
  relative growth: 1.03
[2]
  relative growth: 1.11
[3]
  relative growth: 1
[4]
  relative growth: 1.03
[5]
  relative growth: 0.976
[6]
  relative growth: 0.991
[7]
  relative growth: 0.966
[8]
  relative growth: 1.06
[9]
  relative growth: 0.969
[10]
  relative growth: 0.951

## COCC(=O)N(c1c(C)cccc1C)[C@H](C)C(=O)OC
[1]
  relative growth: 0.988
[2]
  relative growth: 0.997
[3]
  relative growth: 0.974
[4]
  relative growth: 1.09
[5]
  relative growth: 1.03
[6]
  relative growth: 1.01
[7]
  relative growth: 1.01
[8]
  relative growth: 1.13
[9]
  relative growth: 0.965
[10]
  relative growth: 1.02

## Cc1nc(N(C)C)nc(OC(=O)N(C)C)c1C
[1]
  relative growth: 0.948
[2]
  relative growth: 1
[3]
  relative growth: 0.96
[4]
  relative growth: 0.978
[5]
  relative growth: 0.949
[6]
  relative growth: 0.991
[7]
  relative growth: 1.02
[8]
  relative growth: 1.22
[9]
  relative growth: 0.992
[10]
  relative growth: 0.968

## CN(C)C(CSS(=O)(=O)O)CSS(=O)(=O)O
[1]
  relative growth: 0.961
[2]
  relative growth: 1.14
[3]
  relative growth: 0.994
[4]
  relative growth: 1.08
[5]
  relative growth: 0.978
[6]
  relative growth: 1.04
[7]
  relative growth: 1.1
[8]
  relative growth: 0.931
[9]
  relative growth: 0.953
[10]
  relative growth: 0.893

## N#Cc1cc(Br)c(O)c(Br)c1
[1]
  relative growth: 0.996
[2]
  relative growth: 1.06
[3]
  relative growth: 1.02
[4]
  relative growth: 1.09
[5]
  relative growth: 0.964
[6]
  relative growth: 1.05
[7]
  relative growth: 1.12
[8]
  relative growth: 0.751
[9]
  relative growth: 0.998
[10]
  relative growth: 1.06

## O=C1C=C(N(Cc2ccc(Cl)nc2)CC(F)F)CO1
[1]
  relative growth: 0.95
[2]
  relative growth: 1.15
[3]
  relative growth: 0.993
[4]
  relative growth: 1.06
[5]
  relative growth: 0.993
[6]
  relative growth: 0.988
[7]
  relative growth: 1.06
[8]
  relative growth: 0.978
[9]
  relative growth: 0.962
[10]
  relative growth: 0.914

## CCCSP(=O)(OCC)Oc1ccc(Br)cc1Cl (stereo not given)
[1]
  relative growth: 1.01
[2]
  relative growth: 1.12
[3]
  relative growth: 1.08
[4]
  relative growth: 1.1
[5]
  relative growth: 0.975
[6]
  relative growth: 1.01
[7]
  relative growth: 1.04
[8]
  relative growth: 0.931
[9]
  relative growth: 0.955
[10]
  relative growth: 1.09

## CC1(C)CON(Cc2ccccc2Cl)C1=O
[1]
  relative growth: 0.954
[2]
  relative growth: 1.01
[3]
  relative growth: 0.981
[4]
  relative growth: 1.06
[5]
  relative growth: 0.975
[6]
  relative growth: 1.06
[7]
  relative growth: 1.13
[8]
  relative growth: 0.983
[9]
  relative growth: 0.94
[10]
  relative growth: 1.15
